Source: PubChem BioAssay (Tox21)
Several values for one entry are separate records, joined by “and”; a condition that tells them apart may be missing. Identical values can stand only once. Results filed as inconclusive are left out. A structure can be active in one record and inactive in another. Activity calls are given as the source filed them. Unless noted, calls follow the shape of the dose curve; as a rule, active = well fitted curve in the direction sought with a large enough effect in the repeat runs; inconclusive = weak or mixed curves; inactive = no such curve, though single readings can be large; an effect the other way counts as inactive or inconclusive.

How the values were obtained:
[1] = molecular target: Aryl hydrocarbon receptor (Homo sapiens) (UniProt P35869); test: qHTS assay to identify small molecule that activate the aryl hydrocarbon receptor (AhR) signaling pathway (AID 743085); also: nearly all actives have a fitted effect of over 15% in size; also: potency is read from the fitted curve at half-maximal effect;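 as to activation: HG2L7.5c1 human HepG2 liver cells with stably integrated DRE-driven firefly reporter; series mostly up to about 70 µM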
In short: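 24 h compound exposure, 37C, HepG2-derived HG2L7.5c1 cells with DRE-responsive luciferase. Readouts: fluorescence viability, then luminescence at room temperature after 30 min.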

[2] = qHTS assay to identify small molecule that activate the aryl hydrocarbon receptor (AhR) signaling pathway - cell viability counter screen (AID 743086);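 also: HepG2 liver cells carrying the AhR DRE luciferase reporter; series mostly up to about 70 µM; nearly all actives have a fitted effect of over 45% in size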
In short: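 HepG2-AhR-luc (HG2L7.5c1) cells, 4000/well, were preincubated 5 h at 37C, exposed to compound in qHTS format for 24 hr at 37C, then given CellTiter-Fluor for 30 min; viability was read as fluorescence in the reporter wells.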

[3] = molecular target: Peroxisome proliferator-activated receptor gamma (Homo sapiens) (UniProt P37231); test: qHTS assay to identify small molecule agonists of the peroxisome proliferator-activated receptor gamma (PPARg) signaling pathway (AID 743094; active = well fitted activation curve with a large enough effect in the signal ratio in the repeat runs, not every such curve was filed as active; the % refers to the signal ratio)
In short: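 GeneBLAzer PPARg UAS-bla HEK293H cells were plated, rested 5 h, then exposed to compounds for 17 h at 37C. Beta-lactamase activity was read by LiveBLAzer B/G FRET substrate fluorescence after 1 h at room temperature.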

[4] = molecular target: Peroxisome proliferator-activated receptor gamma (Homo sapiens) (UniProt P37231); test: qHTS assay to identify small molecule antagonists of the peroxisome proliferator-activated receptor gamma (PPARg) signaling pathway (AID 743191; calls by dose curve; also: nearly all actives have a fitted effect of over 30% in size; also: potency is read from the fitted curve at half-maximal effect)
In short: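 GeneBLAzer PPARg UAS-bla HEK293H cells carrying a UAS-driven beta-lactamase reporter were plated at 3000 cells/well, preincubated 5 h at 37C, then given compound for 17 h at 37C; LiveBLAzer B/G FRET substrate was read after 1 h at room temperature.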

[5] = qHTS assay to identify small molecule antagonists of the peroxisome proliferator-activated receptor gamma (PPARg) signaling pathway - cell viability counter screen (AID 743194); also: nearly all actives have a fitted effect of over 55% in size
In short: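 PPARg-UAS-bla HEK293H cells were plated, rested 5 h at 37 C, then treated with compounds plus rosiglitazone (50 nM final) for 17 h at 37 C; viability was then read by CellTiter-Glo luminescence after 30 min at room temperature.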

[6] = qHTS assay for small molecule agonists of the antioxidant response element (ARE) signaling pathway (AID 743202; active = well fitted activation curve with a large enough effect in the signal ratio in the repeat runs, not every such curve was filed as active; the % refers to the signal ratio; also: potency is read from the fitted curve at half-maximal effect)
In short: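 Compounds delivered in DMSO to ARE-bla HepG2 cells (2,000 cells/well, pre-incubated 5 h) and left 16 h at 37 C. LiveBLAzer B/G FRET substrate then added for 2 h at RT before fluorescence reading.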

[7] = qHTS assay for small molecule agonists of the antioxidant response element (ARE) signaling pathway - cell viability counter screen (AID 743203; calls by dose curve; also: nearly all actives have a fitted effect of over 55% in size)
In short: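 ARE-bla HepG2 cells were plated, rested 5 h at 37C/5% CO2, then exposed to compounds in DMSO for 16 h. Viability was read as CellTiter-Glo luminescence after 30 min at room temperature, in the same wells as the ARE screen.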

[8] = qHTS assay for small molecule activators of the heat shock response signaling pathway - cell viability counter screen (AID 743209); also: nearly all actives have a fitted effect of over 50% in size
In short: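 HSE-bla HeLa cells plated overnight, then exposed to Tox21 compounds (23 nL in DMSO) for 5 h at 37 C. After the bla reporter read, CellTiter-Glo was added in the same wells and luminescence read after 30 min at room temperature.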

[9] = qHTS assay for small molecule activators of the heat shock response signaling pathway (AID 743210; active = well fitted activation curve with a large enough effect in the signal ratio in the repeat runs, with a control signal flat, not every such curve was filed as active; the % refers to the signal ratio;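 also: HeLa cells with beta-lactamase reporter driven by heat shock elements; series mostly up to about 63 µM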)
In short: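 Reporter gene assay: HeLa cells stably bearing an HSE-bla construct, compound treatment 5 h at 37 C, LiveBLAzer substrate 2.5 h at RT, fluorescence intensity.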

[10] = qHTS assay to identify small molecule agonists of the peroxisome proliferator-activated receptor delta (PPARd) signaling pathway - cell viability counter screen (AID 743211); also: nearly all actives have a fitted effect of over 55% in size; also: potency is read from the fitted curve at half-maximal effect
In short: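 Luminescent ATP viability assay (CellTiter-Glo, 30 min RT) in UAS-bla HEK293H cells carrying the PPAR delta reporter construct, 3000 cells/well, after a 17 h compound treatment at 37 C.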

[11] = qHTS assay to identify small molecule antagonists of the peroxisome proliferator-activated receptor delta (PPARd) signaling pathway - cell viability counter screen (AID 743213); also: nearly all actives have a fitted effect of over 50% in size
In short: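 PPARd-bla HEK293H cells were treated with compounds plus agonist L165041 (300 nM final) for 17 h at 37 C. Viability was then read in the same wells by CellTiter-Glo luminescence after 30 min at room temperature.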

[12] = qHTS assay to identify small molecule agonists of the farnesoid-X-receptor (FXR) signaling pathway - cell viability counter screen (AID 743218); also: nearly all actives have a fitted effect of over 45% in size
In short: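 FXR-UAS-bla HEK 293T cells exposed to compounds for 16 h at 37C. Cytotoxicity read in the same wells by CellTiter-Glo luminescence after 30 min at room temperature, following the beta-lactamase FRET read.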

[13] = qHTS assay to identify small molecule antagonists of the farnesoid-X-receptor (FXR) signaling pathway - cell viability counter screen (AID 743221; active = well fitted cell-killing curve with a large enough effect in the repeat runs, not every such curve was filed as active; also: nearly all actives have a fitted effect of over 50% in size)
In short: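 In GeneBLAzer FXR-UAS-bla HEK 293T cells stimulated with 50 uM chenodeoxycholic acid (final), compounds acted for 16 h at 37 C. Viability was assessed afterwards by CellTiter-Glo luminescence.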

[14] = molecular target: Vitamin D3 receptor (Homo sapiens) (UniProt P11473); test: qHTS assay to identify small molecule agonists of the vitamin D receptor (VDR) signaling pathway (AID 743222; calls by dose curve)
In short: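 VDR-bla cells plated 4 h at 37 C, then exposed to compounds for 16 h at 37 C. Beta-lactamase reporter activity measured by fluorescence after 2 h room-temperature loading with LiveBLAzer B/G FRET substrate.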

[15] = molecular target: Vitamin D3 receptor (Homo sapiens) (UniProt P11473); test: qHTS assay to identify small molecule antagonists of the vitamin D receptor (VDR) signaling pathway (AID 743223; active = well fitted inhibition curve with a large enough effect in the signal ratio in the repeat runs, not every such curve was filed as active; the % refers to the signal ratio)
In short: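 Agonist 1alpha,25-dihydroxyvitamin D3 (3 nM in well) was added with each compound to VDR-bla cells preincubated 4 h. Cells stood 16 h at 37C, then FRET substrate 2 h at room temperature; fluorescence intensity recorded.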

[16] = qHTS assay to identify small molecule agonists of the vitamin D receptor (VDR) signaling pathway - cell viability counter screen (AID 743224); also: nearly all actives have a fitted effect of over 50% in size; also: potency is read from the fitted curve at half-maximal effect
In short: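 VDR-bla cells, 4 h after plating, exposed to compounds for 16 h at 37C; viability then read in the same wells as CellTiter-Glo luminescence after 30 min at room temperature, following the bla FRET read.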

[17] = molecular target: Peroxisome proliferator-activated receptor delta (Homo sapiens) (UniProt Q03181); test: qHTS assay to identify small molecule agonists of the peroxisome proliferator-activated receptor delta (PPARd) signaling pathway (AID 743212; calls by dose curve)
In short: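 A PPARd-bla HEK293H line with beta-lactamase under an Upstream Activator Sequence is treated with compounds at 37 C. Substrate loading for 2 h at room temperature precedes the fluorescence measurement.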

[18] = molecular target: Peroxisome proliferator-activated receptor delta (Homo sapiens) (UniProt Q03181); test: qHTS assay to identify small molecule antagonists of the peroxisome proliferator-activated receptor delta (PPARd) signaling pathway (AID 743215; active = well fitted inhibition curve with a large enough effect in the signal ratio in the repeat runs, not every such curve was filed as active; the % refers to the signal ratio;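 also: cells stimulated with agonist L165041 at 300 nM final during compound exposure; series mostly up to about 62 µM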)
In short: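 PPARd-bla HEK293H cells (UAS-bla reporter) preincubated 5 h, then given compound plus 300 nM final L165041 agonist for 17 h at 37 C. Beta-lactamase activity read by LiveBLAzer B/G FRET substrate fluorescence after 2 h at room temperature.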

[19] = molecular target: Bile acid receptor (Homo sapiens) (UniProt Q96RI1); test: qHTS assay to identify small molecule antagonists of the farnesoid-X-receptor (FXR) signaling pathway (AID 743217; active = well fitted inhibition curve with a large enough effect in the signal ratio in the repeat runs, not every such curve was filed as active; the % refers to the signal ratio)
In short: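 FXR-UAS-bla HEK 293T cells (beta-lactamase reporter) given compound plus chenodeoxycholic acid (50 uM final), 16 h at 37C. LiveBLAzer B/G FRET substrate added for 2 h at room temperature; fluorescence read.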

[20] = molecular target: Bile acid receptor (Homo sapiens) (UniProt Q96RI1); test: qHTS assay to identify small molecule agonists of the farnesoid-X-receptor (FXR) signaling pathway (AID 743220; active = well fitted activation curve with a large enough effect in the signal ratio in the repeat runs, not every such curve was filed as active; the % refers to the signal ratio)
In short: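 Beta-lactamase reporter under UAS control in GeneBLAzer FXR HEK 293T cells (5000/well) measured with LiveBLAzer FRET substrate after 2 h at room temperature. Compound exposure lasted 16 h at 37C.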

Measured: Potency

Sequence of Aryl hydrocarbon receptor (Homo sapiens) (P35869 whole entry, looked up): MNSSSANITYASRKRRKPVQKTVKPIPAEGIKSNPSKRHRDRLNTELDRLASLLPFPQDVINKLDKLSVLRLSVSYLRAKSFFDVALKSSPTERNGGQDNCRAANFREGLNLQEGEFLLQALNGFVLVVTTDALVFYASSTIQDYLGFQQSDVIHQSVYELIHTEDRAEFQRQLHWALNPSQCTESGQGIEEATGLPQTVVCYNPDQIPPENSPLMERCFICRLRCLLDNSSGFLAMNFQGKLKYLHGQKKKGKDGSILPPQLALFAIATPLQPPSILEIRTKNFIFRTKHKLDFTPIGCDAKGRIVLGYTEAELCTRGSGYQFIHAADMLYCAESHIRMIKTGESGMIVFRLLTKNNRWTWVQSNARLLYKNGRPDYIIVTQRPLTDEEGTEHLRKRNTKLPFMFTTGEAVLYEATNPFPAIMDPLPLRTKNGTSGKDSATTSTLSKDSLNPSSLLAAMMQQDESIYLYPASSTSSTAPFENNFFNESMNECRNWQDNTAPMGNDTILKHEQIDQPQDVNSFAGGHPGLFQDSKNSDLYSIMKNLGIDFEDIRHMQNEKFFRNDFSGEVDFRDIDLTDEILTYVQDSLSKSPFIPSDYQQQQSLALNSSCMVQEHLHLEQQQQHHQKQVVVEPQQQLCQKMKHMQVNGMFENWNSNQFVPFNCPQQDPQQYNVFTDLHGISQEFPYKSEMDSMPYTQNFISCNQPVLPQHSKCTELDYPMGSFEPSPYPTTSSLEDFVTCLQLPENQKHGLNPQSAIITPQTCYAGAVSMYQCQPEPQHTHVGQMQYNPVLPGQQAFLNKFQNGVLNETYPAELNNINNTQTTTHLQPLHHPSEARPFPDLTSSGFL
Sequence of Peroxisome proliferator-activated receptor gamma (Homo sapiens) (P37231 whole entry, looked up): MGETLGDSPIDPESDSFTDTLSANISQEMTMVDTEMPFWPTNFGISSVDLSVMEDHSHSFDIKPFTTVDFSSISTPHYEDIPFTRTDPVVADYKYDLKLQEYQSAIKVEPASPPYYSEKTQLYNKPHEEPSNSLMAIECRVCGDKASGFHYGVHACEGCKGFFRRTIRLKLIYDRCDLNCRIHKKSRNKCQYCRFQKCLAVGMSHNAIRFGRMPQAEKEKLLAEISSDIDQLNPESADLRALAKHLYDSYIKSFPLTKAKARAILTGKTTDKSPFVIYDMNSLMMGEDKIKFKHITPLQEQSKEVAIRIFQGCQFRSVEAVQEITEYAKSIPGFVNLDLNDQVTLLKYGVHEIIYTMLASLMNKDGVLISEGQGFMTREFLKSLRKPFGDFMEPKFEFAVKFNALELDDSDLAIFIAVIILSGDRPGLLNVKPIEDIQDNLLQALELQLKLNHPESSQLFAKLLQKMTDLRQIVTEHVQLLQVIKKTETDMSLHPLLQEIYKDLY
Sequence of Vitamin D3 receptor (Homo sapiens) (P11473 whole entry, looked up): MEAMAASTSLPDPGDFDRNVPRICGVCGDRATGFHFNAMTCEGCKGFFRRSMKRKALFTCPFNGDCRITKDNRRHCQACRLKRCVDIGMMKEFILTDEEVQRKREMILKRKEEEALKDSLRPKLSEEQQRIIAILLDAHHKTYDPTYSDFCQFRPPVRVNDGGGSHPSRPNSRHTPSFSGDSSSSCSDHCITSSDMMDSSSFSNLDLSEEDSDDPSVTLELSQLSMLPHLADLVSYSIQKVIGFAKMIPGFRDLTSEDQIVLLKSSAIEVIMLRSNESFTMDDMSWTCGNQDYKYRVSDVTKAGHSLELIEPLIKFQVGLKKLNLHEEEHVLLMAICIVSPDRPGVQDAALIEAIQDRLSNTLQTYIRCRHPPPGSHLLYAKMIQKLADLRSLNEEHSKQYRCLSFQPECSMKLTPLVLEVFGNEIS
Sequence of Peroxisome proliferator-activated receptor delta (Homo sapiens) (Q03181 whole entry, looked up): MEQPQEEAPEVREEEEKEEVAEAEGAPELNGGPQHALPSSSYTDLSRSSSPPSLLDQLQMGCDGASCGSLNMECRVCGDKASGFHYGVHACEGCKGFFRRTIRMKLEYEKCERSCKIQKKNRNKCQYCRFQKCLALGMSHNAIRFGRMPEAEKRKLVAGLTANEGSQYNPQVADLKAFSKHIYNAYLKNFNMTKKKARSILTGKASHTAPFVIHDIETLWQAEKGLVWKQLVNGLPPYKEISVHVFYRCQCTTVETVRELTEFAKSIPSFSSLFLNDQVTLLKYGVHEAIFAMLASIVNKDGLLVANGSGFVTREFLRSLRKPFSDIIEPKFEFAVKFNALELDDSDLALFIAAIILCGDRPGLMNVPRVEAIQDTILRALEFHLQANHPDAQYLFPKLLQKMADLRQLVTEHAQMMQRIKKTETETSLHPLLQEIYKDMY
Sequence of Bile acid receptor (Homo sapiens) (Q96RI1 whole entry, looked up): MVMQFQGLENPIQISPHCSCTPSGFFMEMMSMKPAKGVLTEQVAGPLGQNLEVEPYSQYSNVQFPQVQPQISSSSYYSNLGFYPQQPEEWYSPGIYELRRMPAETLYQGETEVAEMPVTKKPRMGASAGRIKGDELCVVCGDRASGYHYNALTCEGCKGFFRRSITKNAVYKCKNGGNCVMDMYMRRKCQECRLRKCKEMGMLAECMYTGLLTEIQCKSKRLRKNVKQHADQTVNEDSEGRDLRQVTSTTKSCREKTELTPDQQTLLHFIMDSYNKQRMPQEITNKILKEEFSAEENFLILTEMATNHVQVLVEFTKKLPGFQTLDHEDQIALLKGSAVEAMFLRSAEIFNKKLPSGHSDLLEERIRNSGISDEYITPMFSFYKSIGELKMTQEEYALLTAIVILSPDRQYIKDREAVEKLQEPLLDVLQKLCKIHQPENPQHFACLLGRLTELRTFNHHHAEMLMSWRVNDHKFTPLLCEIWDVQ

NC(CO)(CO)CO
not listed: [17] | [18] | [19] | [20]
inactive: all other assays above

Cc1ncc([N+](=O)[O-])n1CCO
not listed: [14] | [15] | [19] | [20]
inactive: all other assays above

O=c1[nH]cnc2c1ncn2[C@H]1CC[C@@H](CO)O1
not listed: [9] | [14] | [15] | [19] | [20]
inactive: all other assays above

Cc1cn([C@H]2C=C[C@@H](CO)O2)c(=O)[nH]c1=O
inactive: all assays above

NC1CCCCC1
30.8 µM (active) and inactive: [1]
not listed: [19] | [20]
inactive: all other assays above

F[B-](F)(F)F
inactive and 27.6 µM (active): [6]
not listed: [17] | [18] | [19] | [20]
inactive: all other assays above

CCCc1cc(=O)[nH]c(=S)[nH]1
not listed: [14] | [15] | [19] | [20]
inactive: all other assays above

CCCCCCCC(=O)OCC(COC(=O)CCCCCCC)OC(=O)CCCCCCC
inactive: all assays above

CC(=O)C(=O)O
not listed: [19] | [20]
inactive: all other assays above

CCCCC1(COC(=O)CCC(=O)O)C(=O)N(c2ccccc2)N(c2ccccc2)C1=O
not listed: [19] | [20]
inactive: all other assays above

CC(C)C(=O)Nc1ccc([N+](=O)[O-])c(C(F)(F)F)c1
active: [6] 19.3 µM and 23.7 µM
not listed: [14] | [15] | [17] | [18]
inactive: all other assays above

Nc1c2c(nc3ccccc13)CCCC2
active: [1] 4.86 µM and 61.1 µM
not listed: [14] | [15] | [17] | [18] | [19] | [20]
inactive: all other assays above

CC1(C)O[C@@H]2C[C@H]3[C@@H]4CCC5=CC(=O)C=C[C@]5(C)[C@@]4(F)[C@@H](O)C[C@]3(C)[C@]2(C(=O)CO)O1
not listed: [9]
inactive: all other assays above

CCCCCCc1ccc(O)cc1O
43.8 µM (active) and inactive: [10]
active: [4] 11.9 µM | [6] 24.4 µM and 26.6 µM
38.9 µM (active) and inactive: [16]
not listed: [17] | [18] | [19] | [20]
inactive: all other assays above
